# In publication PMC4336329 (PLoS ONE, 2015):
# The campaign covered roughly 310,000 compounds. About 14,000 (4.5%) showed an effect of 50% or more. Effects have a minus sign here. Only a selection was taken, and strong results are over-represented in it overall.
# Target: human ether-à-go-go-related gene (hERG) potassium channel (human, UniProt Q12809)
# Assay: primary screen, population patch clamp on CHO cells stably expressing hERG; higher = less effect of the substance
# 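Also: peak tail current of the secondary pulse compared with the same well before compound.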
# human ether-à-go-go-related gene (hERG) potassium channel, sequence (Q12809 whole entry, looked up): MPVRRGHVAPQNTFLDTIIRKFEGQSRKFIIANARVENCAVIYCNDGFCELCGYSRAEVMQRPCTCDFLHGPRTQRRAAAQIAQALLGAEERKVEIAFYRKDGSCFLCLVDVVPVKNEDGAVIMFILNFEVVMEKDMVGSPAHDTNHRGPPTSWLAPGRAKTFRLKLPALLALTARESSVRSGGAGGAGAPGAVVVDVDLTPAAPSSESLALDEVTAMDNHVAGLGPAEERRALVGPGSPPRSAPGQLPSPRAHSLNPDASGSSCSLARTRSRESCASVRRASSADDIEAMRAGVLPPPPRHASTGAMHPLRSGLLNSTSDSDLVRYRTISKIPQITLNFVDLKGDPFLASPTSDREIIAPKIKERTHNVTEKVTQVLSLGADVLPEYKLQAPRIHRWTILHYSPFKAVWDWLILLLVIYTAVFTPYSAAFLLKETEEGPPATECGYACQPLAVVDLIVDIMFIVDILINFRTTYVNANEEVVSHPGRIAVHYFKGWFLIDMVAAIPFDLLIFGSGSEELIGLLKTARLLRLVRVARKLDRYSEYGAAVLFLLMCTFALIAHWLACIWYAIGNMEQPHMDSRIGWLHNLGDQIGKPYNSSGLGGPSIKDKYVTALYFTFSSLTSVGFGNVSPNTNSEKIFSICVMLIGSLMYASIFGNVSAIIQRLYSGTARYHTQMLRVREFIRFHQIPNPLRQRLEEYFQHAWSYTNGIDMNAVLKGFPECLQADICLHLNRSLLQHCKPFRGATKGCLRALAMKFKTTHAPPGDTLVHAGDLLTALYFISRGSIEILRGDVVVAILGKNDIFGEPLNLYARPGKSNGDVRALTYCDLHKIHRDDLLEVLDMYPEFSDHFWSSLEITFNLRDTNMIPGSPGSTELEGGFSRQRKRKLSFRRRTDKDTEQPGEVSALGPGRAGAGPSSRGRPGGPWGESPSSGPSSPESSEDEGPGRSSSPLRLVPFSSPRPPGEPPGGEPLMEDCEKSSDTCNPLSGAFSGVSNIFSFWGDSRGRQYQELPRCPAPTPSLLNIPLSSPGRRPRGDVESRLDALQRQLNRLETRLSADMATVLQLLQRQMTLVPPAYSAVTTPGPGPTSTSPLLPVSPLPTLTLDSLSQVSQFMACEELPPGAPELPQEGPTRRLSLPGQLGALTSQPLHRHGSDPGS
row,SMILES,"hERG current change (%, negative = inhibition) at 10uM"
1,O=CN1CCN(C(C(=O)NC2CCCCC2)c2ccc(Cl)cc2)CC1 (stereo not drawn),-15%
2,CN(Cc1nccs1)C(=O)C1CCC(=O)N(CCc2ccc(Cl)cc2)C1 (stereo not drawn),-81.5%
3,CC(C)(C)NC(=O)CSc1nc(O)cc(=O)n1-c1ccccc1F,6.39%
4,Cc1cccc(C)c1C(=NCCN(C)C)c1ccccc1.Cl,-41.3%
5,CC(C)CC(C(=O)N1CCc2ccccc2C1)N1C(=O)c2ccccc2C1=O (stereo not drawn),-50.3%
6,CCOc1ccc2nc(N3CCCC(C(=O)NC4CCCC4)C3)sc2c1 (stereo not drawn),-0.903%
7,CCc1ccc(-c2cn3nc(C)c(C)nc3n2)cc1,-50.8%
8,Cc1ccc(-n2ncc3c2CC(C)(C)CC3NC(=O)CCc2cccnc2)cc1 (stereo not drawn),-63.9%
9,Cc1ccc2c(c1)C1CN(C)CCC1N2S(=O)(=O)c1cccc(F)c1 (stereo not drawn),-11.5%
10,COC(=O)C1=C(c2ccc(S(C)(=O)=O)cc2)C[C@@H]2CC[C@H]1N2C(=O)NCc1ccc(C(F)(F)F)cc1,-59.3%
11,CC(=O)c1sc(NC(=O)c2oc3ccc(F)cc3c2C)nc1C,0.318%
12,CCOC(=O)C1(Cc2ccccc2C(F)(F)F)CCN(C2CCC2)CC1,-36.6%
13,COC(=O)CN(c1cccc(C)c1)S(=O)(=O)c1ccccc1,-14%
14,C=CCNC(=O)NC(=O)CN1C(=O)NC(c2ccccc2)(c2ccccc2)C1=O,-69.5%
15,O=C(Cc1cn2ccsc2n1)Nc1cccc2cnccc12,9.76%
16,CCOC(=O)C1(CCOc2ccccc2)CCN(Cc2ccc(O)cc2)CC1,-85.1%
17,Cc1ccccc1NC(=O)CSc1nnnn1C,6.94%
18,Cc1cc(Cl)nc(Cl)c1C(=O)NC(=O)NCCC(C)C,6.83%
19,COc1ccc(S(=O)(=O)NCCSCc2cccc(C)c2)cc1Br,-0.641%
20,COc1ccccc1-n1cnnc1SC(C)C(=O)Nc1cccc([N+](=O)[O-])c1 (stereo not drawn),-8.19%
21,Cc1ccc2nc(SCC(=O)Nc3cccc4ccccc34)nc(=O)n2c1,-14%
22,COc1ccc(C(=O)N2CCN(CCc3ccccc3)CC2)cc1[N+](=O)[O-],-75.6%
23,CCN(CC)S(=O)(=O)c1ccc(O)c(C(=O)OCC(=O)N2CCCC2)c1,11.4%

row,SMILES,"hERG current change (%, negative = inhibition) at 10uM"
1,COc1ccc(Cl)cc1Nc1nc(-c2cccnc2)cs1,5.19%
2,Cc1ccc(S(=O)(=O)C2(C(=O)N3CCCCC3C)CC2)cc1 (stereo not drawn),1.58%
3,COC(=O)c1ccc(COc2ccc(Cl)cc2)o1,2.11%
4,Cc1cccc(C)c1NC(=O)CN(C)C(=O)C1CCN(c2ncnc3sc(C)c(C)c23)CC1,-46.7%
5,Nc1nc(Nc2ccccc2F)nc(N2CCCC2)c1[N+](=O)[O-],4.5%
6,Cn1cccc1CC(=O)NNC(=O)Nc1ccccc1F,7.76%
7,COc1ccc(CCN2CC(O)=C(c3nc(C)cs3)C2=N)cc1OC,-21.8%
8,COc1cc(CN2CCCC(N3CCN(c4ccc(F)cc4)CC3)C2)ccc1F (stereo not drawn),-64.4%
9,CSCCC(NC(=O)c1ccccc1Br)C(=O)NNC(=O)c1csc(N2CCOCC2)n1 (stereo not drawn),-33.5%
10,Cc1ccc(S(=O)(=O)Oc2cccc(/C=N/n3cnnc3)c2)cc1,-49%
11,C/C(=C\c1ccccc1)CN1CCN(c2ccccc2)CC1,-3.31%
12,Cn1c(=O)cc(SCC(=O)N2CCN(C(=O)c3ccco3)CC2)c2ccccc21,-27.4%
13,Cc1ccc(NC(=O)C2(N3CCC3=O)CCCCC2)cc1,6.92%
14,COc1ccc(NC(=O)c2cc([N+](=O)[O-])ccc2N2CCCCC2)cc1,4.86%
15,N#CC1=C(c2ccc(-c3ccccc3)cc2)COC1=O,-15.1%
16,COc1cccc(-c2nnc(SCC(=O)Nc3ccc4c(c3)OCCO4)n2Cc2ccco2)c1,-15.1%
17,Cc1cc(N2CCN(c3ccccc3Cl)CC2)n2cc(-c3ccccc3)nc2n1,-53.9%
18,CCN(CC)S(=O)(=O)c1ccc(C)c(NC(=O)CN2CCN(Cc3ccccc3)CC2)c1.Cl,-69.1%
19,Cl.OC(c1cccc(Cl)c1)(c1cccc(Cl)c1)C1CN2CCC1CC2 (stereo not drawn),-81.8%
20,CCOc1ccc(/C=C/C(=O)N(C)CC(=O)Nc2cccc(F)c2)cc1OCC,10.6%
21,COc1ccc(CNC(=O)CN(Cc2ccco2)C(=O)CNS(=O)(=O)c2ccc(C)cc2)cc1,-73%
22,CCOc1ccc(Nc2nc(N)nc(CCl)n2)cc1,-8.2%
23,CCc1cccc(NC(=S)N(CCN(C)C)C(C)c2ccncc2)c1 (stereo not drawn),-44%

row,SMILES,"hERG current change (%, negative = inhibition) at 10uM"
1,O=C(NCC(c1cccnc1)N1CCN(c2ccc(F)cc2)CC1)c1cccc(Cl)c1 (stereo not drawn),-66.2%
2,CC(c1ccccc1)C1CC(=O)N(Cc2ccco2)C1=O (stereo not drawn),25.9%
3,COc1ccccc1OCCCCN1CCN(c2ccccc2OC)CC1.O=C(O)C(=O)O,-43.1%
4,Cc1ccc(C(=O)N/C(=C/C=C/c2ccccc2)C(=O)NCc2ccco2)cc1,-28.9%
5,CCOc1ccc2nc(N3CCOCC3)nc(C)c2c1,3.2%
6,COc1ccccc1C(=O)Nc1ccccc1N1CCN(C(=O)c2ccc(Cl)cc2)CC1,-82.1%
7,O=C1C2C3C=CC(C4CC34)C2C(=O)N1Cc1ccco1 (stereo not drawn),4.37%
8,Cc1cc(NCCN2CCOCC2)n2nc(C)c(-c3ccc(Cl)cc3)c2n1,-50.2%
9,COc1ccc(C(=O)C[n+]2ccc3c(c2)nnn3-c2ccccc2)cc1.[Br-],-60.5%
10,CSCC(=O)N1CCCC(CNC(=O)c2ccc(-c3ccccc3)cc2)C1 (stereo not drawn),-28.5%
11,Cc1cc(C(=O)N2CCN(c3ncccn3)CC2)sc1-c1ccccc1,-3.34%
12,CCc1nnc(NC(=O)CSc2nnc(COc3ccccc3C)o2)s1,15.2%
13,Cc1ccccc1-c1noc(-c2ccc(Cl)cc2)n1,25.1%
14,CC(C)(C)NC(=O)CN(C(=O)CCC(=O)Nc1nccs1)c1ccc(F)cc1,12.6%
15,N#C/C(=C/c1cc[nH]c1)C(N)=S,14.2%
16,COc1ccc(-c2noc(CN3CCCCC3c3nccn3C)n2)cc1 (stereo not drawn),-6.83%
17,COc1cc2c(C(=O)OCCN(C)C)c(CSc3ccccc3)n(C)c2cc1Br,5.67%
18,CCOc1ccc(/C=C2/Sc3ccc(C(=O)N4CCN(C(=O)c5ccco5)CC4)cc3N(C)C2=O)cc1OC,-53.9%
19,Cc1ccc(C)c(S(=O)(=O)N2CCN(c3nc(-c4cccnc4)nc4ccccc34)CC2)c1,1.45%
20,CN(C)CCCNC(=O)c1cc(C(=O)C2CCCCC2)c[nH]1,-3.99%
21,Cc1cccc(N(CC(O)CN(C)C)S(=O)(=O)c2ccccc2)c1.Cl (stereo not drawn),-63%
22,O=C(O)CCC(=O)Nc1sc2c(c1C(=O)NC1CCCC1)CCCC2,5.76%
23,CCc1nc(Nc2ccc(N3CCN(C(C)=O)CC3)cc2)c2oc3ccccc3c2n1.Cl,-43.7%

row,SMILES,"hERG current change (%, negative = inhibition) at 10uM"
1,CCCCSc1n[nH]c(N)n1,14%
2,CN(C)c1ccc(/C=C(\NC(=O)c2ccccc2)C(=O)NCCCN2CCOCC2)cc1,-10.4%
3,CCC12CN(C(=O)c3ccc(C)cc3)CC(CC)(CN(C(=O)c3ccc(C)cc3)C1)C2=O,-33.3%
4,Cl.NCCNc1ccc([N+](=O)[O-])cc1,-6.16%
5,COc1ccccc1NS(=O)(=O)c1cccc(C(=O)NCc2ccccn2)c1,13.2%
6,NC(=O)c1ccccc1NC(=O)N1CCOCC1,-2.02%
7,O=C(Nc1ccc(F)cc1F)c1ccc2c(c1)OCCO2,15.4%
8,O=C(CCN1CCN(c2ccc(Cl)cc2)CC1)Nc1nccs1,-13.3%
9,Cc1cccc(Oc2cnn(C(C)(C)C)c(=O)c2Cl)c1,-10%
10,COc1ccc(CN2CCN(C(=O)c3cccc(OC)c3OC)CC2)cc1OC.O=C(O)C(=O)O,5.63%
11,Cc1ccccc1N1CCN(CCCCN2C(=O)C3CCCN3C2=O)CC1.Cl.O (stereo not drawn),-65.4%
12,CCOc1ccc(Cl)cc1CNCCc1ccc(F)cc1.Cl,-48%
13,C=CCN(C(=O)c1ccc(Cl)cc1)c1ccccc1C(=O)NCC(=O)O,21.1%
14,O=S(=O)(NCC(c1cccnc1)N1CCN(Cc2ccccc2)CC1)c1cc(F)ccc1F (stereo not drawn),-69.1%
15,CC(NCc1ccc(OCC(N)=O)cc1)C12CC3CC(CC(C3)C1)C2.Cl (stereo not drawn),-11.2%
16,CCCCn1c(SCc2ncc(-c3ccccc3)o2)nc2cc(S(N)(=O)=O)ccc21,-50.5%
17,COc1ccccc1NC(=O)/C(=C/c1cccs1)NC(=O)c1ccco1,-33.1%
18,O/C(=C\c1ccc2ccccc2n1)c1ccc(O)cc1O,4.33%
19,CCOC(=O)C1CCCN(C(=O)c2ccc3nc(-c4cccc(OC)c4)oc3c2)C1 (stereo not drawn),-28.6%
20,CC1CCN(Cc2c(O)ccc3c(=O)c(-c4nc5ccccc5s4)c(N)oc23)CC1,-48.5%
21,CCN1CCN(C(CNS(=O)(=O)c2ccc(Cl)cc2)c2ccccc2)CC1 (stereo not drawn),-69.5%
